Experimental findings from PubChem BioAssay are described below.

SMILES strings stand for the structures. Entries with a potency or affinity are not part of this list. Active and inactive are the calls of the source.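 Rule for the calls, unless noted: active = a dose-response fit showing signal loss, with half-maximal concentration no higher than twice the top tested dose; inconclusive = flat fit between 30% and 70% signal loss, or poor fit; inactive = the rest.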

A short description of one assay: inducers of Cryptococcus neoformans cell lysis, dose response, AK release luminescence, cherry-picks (AID 687000;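 active = fitted dose curve reaches 40% lysis signal rise at or below the highest valid concentration tested for that sample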;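 note: luminescent detection of adenylate kinase leaking from lysed yeast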). To be noted: C. neoformans lysis, adenylate kinase release luminescence, 4 h, 100% = twice the neutral-control signal; series mostly up to 15 µM.
For the compound `CN1c2ccc(Br)cc2[C@@H]2[C@@H](CCN2C(=O)Cc2cccnc2)[C@@H]1CO`, the compound was called inactive.

For the compound `COC(=O)C1=C(C)N(Cc2ccccc2)C(=O)N[C@H]1c1cccc(F)c1`, the result was inactive.

For the compound `Cc1cc(OCC(=O)N(C)Cc2ccccc2)cc(C)c1Cl`, the outcome was inactive.

Turning to `O=C(CSc1ncnc2c1cnn2-c1ccc(F)cc1)NCc1ccc2c(c1)OCO2`, the outcome was inactive.

Turning to `CN(C)CCCn1c(=O)n(C2CCCCC2)c(=O)c2c3c(sc21)CCCCC3`, the call was inactive.

With `O=C(NC(=S)Nc1ccccc1N1CCOCC1)c1ccc([N+](=O)[O-])cc1`, the outcome was inactive.

In the case of `C[C@H](NC(=O)C[C@@H]1C=C[C@H](NC(=O)CN2CCOCC2)[C@H](CO)O1)c1ccccc1`, the compound was classed as inactive.

Take `Cc1ccc(NC(=O)C2CCC(=O)N2)cc1C` (stereo not drawn): the result was inactive.

For the compound `CCNC(=O)CN(c1ccc(C)cc1)S(=O)(=O)c1ccc(SC)cc1`, the result was inactive.

As to `CC(C)NC(=O)Nc1ccc2c(c1)C(=O)N([C@H](C)CO)C[C@H](C)[C@H](CN(C)Cc1ccncc1)OCCCC[C@H](C)O2`, the call was inactive.

Regarding `O=C(NC(=S)Nc1ccccc1[N+](=O)[O-])c1ccccc1`, the compound was called inactive.

As to `CCC(=O)N1CCC1(C)C(=O)Nc1ccc(C)c(C)c1` (stereo not drawn), the compound was called inactive.

As to `CC(NC(=O)COc1ccccc1-c1ccccc1)c1ccccc1` (stereo not drawn), the outcome was inactive.

With `Cc1cc(C)cc(OCC(=O)NC(C)c2ccccc2)c1` (stereo not drawn), the compound was called inactive.

In the case of `CCN(CC)C(=O)CSc1ncnc2c1cnn2-c1ccccc1`, the outcome was inactive.

Take `CC(=O)c1ccc(N2CCN(C(=O)Cc3cccs3)CC2)cc1`: the compound was classed as inactive.

As for `Cc1ccc(S(=O)(=O)N[C@H]2CC[C@H](CC(=O)NCc3ccccc3F)O[C@H]2CO)cc1`, the compound was called inactive.

With `CC(C)C(=O)N1CCC1(C)C(=O)Nc1ccccc1C(C)(C)C` (stereo not drawn), the result was inactive.

With `CO[C@@H]1CN(C)C(=O)c2ccc(NS(=O)(=O)c3ccc(Oc4ccccc4)cc3)cc2OC[C@H](C)NC[C@H]1C`, the result was inactive.

Take `CNC[C@@H]1Oc2ccc(NS(=O)(=O)c3ccc(Cl)cc3)cc2C(=O)N([C@H](C)CO)C[C@H]1C`: the call was inactive.

Take `COCC#Cc1ccc2c(c1)O[C@H](CN(C)S(=O)(=O)c1ccc(OC)cc1)[C@H](C)CN([C@H](C)CO)S2(=O)=O`: the result was inactive.

`Cc1cc(C)c(NC(=O)CNC(=O)CNC(=O)C2CCCCC2)c(C)c1`: the compound was called inactive.

On to `CC(C)NC(=O)Nc1ccc2c(c1)C(=O)N([C@@H](C)CO)C[C@@H](C)[C@@H](CN(C)C(=O)NC1CCCCC1)OCCCC[C@H](C)O2`, for which the result was inactive.

Consider `Cc1ccc(OCC(=O)NC(C)c2ccccc2)cc1C` (stereo not drawn), for which the compound was called inactive.

Take `CCOc1ccc(C(=O)NC(=S)Nc2ccccc2N2CCCCC2)cc1[N+](=O)[O-]`: the call was inactive.

For `Cc1cccc(NC(=O)CN(C)C(=O)C2CCCC2)c1C`, the compound was classed as inactive.

On to `Cc1noc(C)c1NC(=O)N(C)C[C@H]1OCCCC[C@@H](C)Oc2ccc(NC(=O)NC(C)C)cc2C(=O)N([C@H](C)CO)C[C@H]1C`, for which the compound was called inactive.

For `O=C(CN(c1ccc(F)cc1)S(=O)(=O)c1ccccc1)NC1CC2CCC1C2` (stereo not drawn), the outcome was inactive.

On to `CCC(=O)Nc1ccc2c(c1)OC[C@H](C)N(C(=O)c1ccc(F)cc1)C[C@@H](C)[C@@H](OC)CN(C)C2=O`, for which the call was inactive.

With `N#C[C@H]1[C@@H](c2ccccc2)[C@@H](CO)N1C(=O)Cc1ccccc1`, the result was inactive.

Take `C[C@H]1CN([C@@H](C)CO)C(=O)CCCn2cc(nn2)CO[C@@H]1CN(C)Cc1ccc(C(F)(F)F)cc1`: the compound was called inactive.

Regarding `COCCNC(=O)C[C@H]1C=C[C@H](NS(=O)(=O)c2ccc(C)cc2)[C@@H](CO)O1`, the result was inactive.

As for `O=C(c1c(Cl)cccc1Cl)N1CCN(c2ccccn2)CC1`, the compound was called inactive.

As to `Cc1ccccc1N(CC(=O)NCCSC1CCCCC1)S(=O)(=O)c1ccccc1`, the call was inactive.

For `C/C=C/c1ccc([C@@H]2[C@@H](C#N)N(S(=O)(=O)c3cccc(F)c3)[C@@H]2CO)cc1`, the compound was called inactive.

As to `CCC(=O)N1[C@H](CO)[C@@H](c2ccc(-c3cccnc3)cc2)[C@@H]1CN(C)C(C)=O`, the compound was classed as inactive.

As to `C[C@@H]1CN([C@@H](C)CO)C(=O)c2cc(-c3cncnc3)cnc2O[C@H]1CN(C)C(=O)CN1CCOCC1`, the call was inactive.

On to `O=C(CCN1CCCCC1)NCC[C@@H]1CC[C@H](NC(=O)c2ccc(F)cc2)[C@@H](CO)O1`, for which the compound was classed as inactive.

With `C[C@@H]1CN([C@@H](C)CO)C(=O)c2cc(NC(=O)C3CC3)ccc2O[C@H]1CN(C)Cc1ccc2c(c1)OCO2`, the compound was classed as inactive.

The nature of another assay: HepG2 cell cytotoxicity, dose response, cytotoxicity control, cherry-picks, set 2 (AID 687002). To be noted: HepG2 viability, ATP luminescence (CellTiter-Glo), 48 h; series mostly up to 26 µM. (ATP-based viability assays read luminescence as a measure of living cells.)
Turning to `CN1c2ccc(Br)cc2[C@@H]2[C@@H](CCN2C(=O)Cc2cccnc2)[C@@H]1CO`, the compound was classed as inactive.

In the case of `COC(=O)C1=C(C)N(Cc2ccccc2)C(=O)N[C@H]1c1cccc(F)c1`, the compound was classed as inactive.

As for `Cc1cc(OCC(=O)N(C)Cc2ccccc2)cc(C)c1Cl`, the compound was called inactive.

On to `O=C(CSc1ncnc2c1cnn2-c1ccc(F)cc1)NCc1ccc2c(c1)OCO2`, for which the compound was called inactive.

On to `CN(C)CCCn1c(=O)n(C2CCCCC2)c(=O)c2c3c(sc21)CCCCC3`, for which the call was inactive.

For the compound `O=C(NC(=S)Nc1ccccc1N1CCOCC1)c1ccc([N+](=O)[O-])cc1`, the outcome was inactive.

`C[C@H](NC(=O)C[C@@H]1C=C[C@H](NC(=O)CN2CCOCC2)[C@H](CO)O1)c1ccccc1`: the compound was classed as inactive.

Turning to `Cc1ccc(NC(=O)C2CCC(=O)N2)cc1C` (stereo not drawn), the outcome was inactive.

Turning to `CCNC(=O)CN(c1ccc(C)cc1)S(=O)(=O)c1ccc(SC)cc1`, the compound was called inactive.

Take `CC(C)NC(=O)Nc1ccc2c(c1)C(=O)N([C@H](C)CO)C[C@H](C)[C@H](CN(C)Cc1ccncc1)OCCCC[C@H](C)O2`: the call was inactive.

`O=C(NC(=S)Nc1ccccc1[N+](=O)[O-])c1ccccc1`: the call was inactive.

Consider `CCC(=O)N1CCC1(C)C(=O)Nc1ccc(C)c(C)c1` (stereo not drawn), for which the result was inactive.

Regarding `CC(NC(=O)COc1ccccc1-c1ccccc1)c1ccccc1` (stereo not drawn), the result was inactive.

`Cc1cc(C)cc(OCC(=O)NC(C)c2ccccc2)c1` (stereo not drawn): the outcome was inactive.

As for `CCN(CC)C(=O)CSc1ncnc2c1cnn2-c1ccccc1`, the compound was called inactive.

As to `CC(=O)c1ccc(N2CCN(C(=O)Cc3cccs3)CC2)cc1`, the result was inactive.

In the case of `Cc1ccc(S(=O)(=O)N[C@H]2CC[C@H](CC(=O)NCc3ccccc3F)O[C@H]2CO)cc1`, the outcome was inactive.

For the compound `CC(C)C(=O)N1CCC1(C)C(=O)Nc1ccccc1C(C)(C)C` (stereo not drawn), the outcome was inactive.

For `CO[C@@H]1CN(C)C(=O)c2ccc(NS(=O)(=O)c3ccc(Oc4ccccc4)cc3)cc2OC[C@H](C)NC[C@H]1C`, the outcome was inactive.

`CNC[C@@H]1Oc2ccc(NS(=O)(=O)c3ccc(Cl)cc3)cc2C(=O)N([C@H](C)CO)C[C@H]1C`: the compound was classed as inactive.

Take `COCC#Cc1ccc2c(c1)O[C@H](CN(C)S(=O)(=O)c1ccc(OC)cc1)[C@H](C)CN([C@H](C)CO)S2(=O)=O`: the compound was called inactive.

`Cc1cc(C)c(NC(=O)CNC(=O)CNC(=O)C2CCCCC2)c(C)c1`: the result was inactive.

As for `CC(C)NC(=O)Nc1ccc2c(c1)C(=O)N([C@@H](C)CO)C[C@@H](C)[C@@H](CN(C)C(=O)NC1CCCCC1)OCCCC[C@H](C)O2`, the outcome was inactive.

Regarding `Cc1ccc(OCC(=O)NC(C)c2ccccc2)cc1C` (stereo not drawn), the outcome was inactive.

Turning to `CCOc1ccc(C(=O)NC(=S)Nc2ccccc2N2CCCCC2)cc1[N+](=O)[O-]`, the compound was classed as inactive.

Turning to `Cc1cccc(NC(=O)CN(C)C(=O)C2CCCC2)c1C`, the call was inactive.

As to `Cc1noc(C)c1NC(=O)N(C)C[C@H]1OCCCC[C@@H](C)Oc2ccc(NC(=O)NC(C)C)cc2C(=O)N([C@H](C)CO)C[C@H]1C`, the result was inactive.

With `O=C(CN(c1ccc(F)cc1)S(=O)(=O)c1ccccc1)NC1CC2CCC1C2` (stereo not drawn), the call was inactive.

Consider `CCC(=O)Nc1ccc2c(c1)OC[C@H](C)N(C(=O)c1ccc(F)cc1)C[C@@H](C)[C@@H](OC)CN(C)C2=O`, for which the result was inactive.

As to `N#C[C@H]1[C@@H](c2ccccc2)[C@@H](CO)N1C(=O)Cc1ccccc1`, the result was inactive.

For the compound `C[C@H]1CN([C@@H](C)CO)C(=O)CCCn2cc(nn2)CO[C@@H]1CN(C)Cc1ccc(C(F)(F)F)cc1`, the compound was classed as inactive.

Take `COCCNC(=O)C[C@H]1C=C[C@H](NS(=O)(=O)c2ccc(C)cc2)[C@@H](CO)O1`: the outcome was inactive.

Consider `O=C(c1c(Cl)cccc1Cl)N1CCN(c2ccccn2)CC1`, for which the outcome was inactive.

On to `Cc1ccccc1N(CC(=O)NCCSC1CCCCC1)S(=O)(=O)c1ccccc1`, for which the call was inactive.

Consider `C/C=C/c1ccc([C@@H]2[C@@H](C#N)N(S(=O)(=O)c3cccc(F)c3)[C@@H]2CO)cc1`, for which the call was inactive.

As to `CCC(=O)N1[C@H](CO)[C@@H](c2ccc(-c3cccnc3)cc2)[C@@H]1CN(C)C(C)=O`, the call was inactive.

As for `C[C@@H]1CN([C@@H](C)CO)C(=O)c2cc(-c3cncnc3)cnc2O[C@H]1CN(C)C(=O)CN1CCOCC1`, the compound was classed as inactive.

`O=C(CCN1CCCCC1)NCC[C@@H]1CC[C@H](NC(=O)c2ccc(F)cc2)[C@@H](CO)O1`: the outcome was inactive.

Turning to `C[C@@H]1CN([C@@H](C)CO)C(=O)c2cc(NC(=O)C3CC3)ccc2O[C@H]1CN(C)Cc1ccc2c(c1)OCO2`, the compound was called inactive.
